# Neddylation inh – inhibitors of human cullin neddylation; hit rate 0.58% among 360,000; TR-FRET cullin neddylation, biochemical; P61081+Q13564; AID 651699; inhibition, % at 25 µM; in the data active means inhibition above about 36%
# NPR1 activator – GC-A (human) enzyme activation | P16066 | HEK293 GC-A cells, cGMP TR-FRET, EC30 ANP; 0% at EC30 ANP, 100% saturating ANP | activation, % at 10 µM | hit rate 0.14% among 370,000; in the data active means activation above about 40%
# TLR4-MyD88 BLA – blocks binding of human TLR4 to MyD88; O00206+Q99836; HeLa CL3-4 TLR4/MyD88 BLA complementation, FRET ratio; inhibition, % at 8.4 µM; hit rate 0.18% among 200,000; AID 861; in the data active means inhibition above about 25%
# GC-B act – GC-B (human) receptor activation; P20594; HEK293-GC-B cells, CNP EC30, cGMP TR-FRET; 0% at EC30 CNP, 100% saturating CNP; activation, % at 10 µM; hit rate 0.11% among 370,000;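 active means activation at 10 µM reaching about 35% in either raw or pattern-adjusted values, limit read from the data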
# TLR9-MyD88 inh – inhibitors of human TLR9-MyD88 binding | CHO BLA complementation TLR9-MyD88, CCF4 FRET ratio | inhibition, % at 4.98 µM | hit rate 0.21% among 340,000 | Q9NR96+Q99836;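 active means inhibition above the mean over all tested compounds plus 3 SD, cut at about 21% in these data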
# NOD2 RIPK2 PPI – NOD2-RIPK2 protein interaction inhibition; O43353; CHO BLA complementation NOD2-RIPK2, CCF4 ratio; inhibition, % at 4.98 µM; hit rate 0.38% among 360,000; AID 624267; in the data active means inhibition above about 21%
# Target sequence (O43353 whole entry, looked up): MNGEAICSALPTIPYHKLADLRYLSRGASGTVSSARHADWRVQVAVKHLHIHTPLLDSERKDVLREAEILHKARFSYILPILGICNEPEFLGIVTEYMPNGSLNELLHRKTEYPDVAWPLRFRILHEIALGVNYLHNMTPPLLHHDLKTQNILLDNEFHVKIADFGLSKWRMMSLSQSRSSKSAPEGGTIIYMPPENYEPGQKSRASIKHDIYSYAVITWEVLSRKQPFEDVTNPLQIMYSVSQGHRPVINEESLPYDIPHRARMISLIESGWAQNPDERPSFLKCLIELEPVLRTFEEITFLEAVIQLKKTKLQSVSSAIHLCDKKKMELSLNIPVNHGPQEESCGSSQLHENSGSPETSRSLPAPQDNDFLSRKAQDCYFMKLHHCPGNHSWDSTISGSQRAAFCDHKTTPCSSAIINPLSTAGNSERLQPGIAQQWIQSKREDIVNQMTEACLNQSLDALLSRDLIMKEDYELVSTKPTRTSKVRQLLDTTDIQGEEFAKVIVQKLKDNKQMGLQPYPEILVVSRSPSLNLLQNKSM
# TLR4-MyD88 conf – TLR4-MyD88 interaction inhibition confirmed; shares compounds with TLR4-MyD88 BLA; hit rate 50% among 350; HeLa CL3-4 BLA complementation, CCF4 FRET ratio; AID 941; inhibition, % at 8.4 µM;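 active means mean inhibition across three repeat runs above about 25% carried over from the earlier screen, limit read from the data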
# BLA inh HeLa – beta-lactamase inhibition flagged in TLR4-MyD88 counter-screen; hit rate 63% among 350; shares compounds with TLR4-MyD88 BLA; HeLa BLA reporter, CCF4 FRET ratio; inhibition, % at 8.4 µM;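 active means mean inhibition over three repeats above about 26% taken from the earlier screen, limit read from the data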;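 further: HeLa cells stably expressing beta-lactamase reporter as counterscreen for TLR4-MyD88 inhibitors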
# Hits are given with their value; . = inactive; / = not tested or not shown. This is a sample that favours compounds with a hit; in the whole collection about 1.2% have one here.
SMILES,Neddylation inh,NPR1 activator,TLR4-MyD88 BLA,GC-B act,TLR9-MyD88 inh,NOD2 RIPK2 PPI,TLR4-MyD88 conf,BLA inh HeLa
CCCC#Cc1ccc(CC[C@H]2O[C@H]3CC[C@H](CO)O[C@H]3C[C@H]2NC(=O)CN2CCOCC2)cc1,/,.,/,.,/,/,/,/
CC(C)CNS(=O)(=O)CC1NCc2cc3c(cc21)OCO3 (configuration not stated),/,.,/,.,/,/,/,/
Cn1c(/C=C/c2ccc(Br)cc2)c([N+](=O)[O-])c(=O)n(C)c1=O,.,.,/,.,.,.,/,/
Cc1cccc(C(=O)Nc2sc3c(c2C(=O)O)CCC3)c1,.,.,/,.,.,.,/,/
COC(=O)C1=CN(c2ccc(OC)cc2)C=C(C(=O)OC)C1c1cc(OC)c(OC)cc1OC,58.6,.,/,.,.,.,/,/
C=CCN(CC#Cc1ccc(C(F)(F)F)cc1)Cc1ccc(OC)cc1OC,/,.,/,.,/,/,/,/
Clc1ccc(CSc2nnc(CN3CCOCC3)n2-c2ccccc2)cc1Cl,.,.,26.1,.,.,.,.,.
Cc1ccc(-n2c(SCC(=O)NN=Cc3c[nH]c4ccccc34)nnc2-c2ccccc2)cc1,/,.,/,.,/,/,/,/
CCN(CC)c1ccc2cc(-c3nnc(-c4ccccc4)o3)c(=O)oc2c1,.,.,.,.,.,.,/,/
COc1cc(/C=C(/C#N)c2nc3ccccc3[nH]2)ccc1OCC(=O)Nc1ccccc1C(C)C,.,.,76.8,.,.,.,79.6,112.9
O=S(=O)(Nc1cc2nc3ccccc3nc2n1Cc1ccccc1)c1ccc(Cl)cc1,.,.,36.4,.,.,43.8,33.0,65.6
COc1ccc(OC)c(-n2c(-c3cccc(O)c3)n[nH]c2=S)c1,.,.,29.8,.,.,.,.,.
CC(C)(C)c1cc(NC(=O)c2cccnc2)no1,.,.,27,.,.,.,.,.
O=C(N=c1ccn(-c2nc3ccccc3nc2NS(=O)(=O)c2ccccc2)cc1)c1cccs1,.,.,66.2,.,.,.,.,.
Cc1cccc(N2C(=O)/C(=C\c3ccc(C(=O)O)cc3)c3ccccc3C2=O)c1,/,.,45,.,.,.,32,35
CCN(CC)c1ccc2cc(-c3nc4ccccc4[nH]3)c(=O)oc2c1,.,/,39.6,/,37.1,44.7,64.1,78.3
Cc1ccc2nc(Cl)c(/C=N/Nc3nc(C)cc(C)n3)c(=O)n2c1,/,.,33,.,.,.,.,28
Oc1c(Br)cc(/C=N/Nc2ccc(Cl)nn2)cc1Br,.,.,/,.,.,.,/,/
COc1ccc2[nH]c(=O)c(-c3nnn(-c4ccc(F)cc4)n3)cc2c1,.,.,/,.,.,.,/,/
COc1cc(OC)c(C#N)c(S(=O)(=O)Cc2ccccc2)c1,.,.,.,.,.,.,/,/
COCCNc1nc(SCC(=O)N2CCN(c3ccccc3OC)CC2)nc2ccccc12,.,.,25,.,.,.,.,.
CCOC(=O)Cc1csc(NC(=O)Cc2cccs2)n1,.,.,26.2,.,.,.,.,.
Cn1nc2c3cc(F)ccc3n(Cc3ccc(F)cc3)cc-2c1=O,.,.,/,.,.,.,/,/
COc1ccc(S[C@]2(C(=O)N3CCN(c4ncccn4)CC3)CC(=O)N(C(=O)c3ccccc3)[C@@H]2c2ccc(OC)cc2)cc1,/,.,/,.,/,/,/,/
CCc1cc2c(-c3ccccc3)cc(=O)oc2cc1OC(C)C(C)=O (configuration not stated),.,.,/,.,.,.,/,/
SMILES,Neddylation inh,NPR1 activator,TLR4-MyD88 BLA,GC-B act,TLR9-MyD88 inh,NOD2 RIPK2 PPI,TLR4-MyD88 conf,BLA inh HeLa
COc1cc2oc(-c3ccc(O)cc3)cc(=O)c2c(O)c1OC,.,.,/,.,.,.,/,/
COc1ccc(C(=O)CCC(=O)N2CCN(c3ccc(N4CCOCC4)nn3)CC2)cc1,44,.,.,.,.,.,/,/
CC(C)(C)c1ccc(-n2nc(C#N)c(Cl)cc2=O)cc1,.,68.6,42.2,74.5,/,71.6,30.3,.
O=[N+]([O-])c1c(NCCO)cc(N2CCCCCC2)c2nonc12,.,.,/,.,.,.,/,/
C[C@@H]1CN([C@H](C)CO)C(=O)c2cc(-c3ccc(C(=O)N(C)C)cc3)cnc2O[C@@H]1CN(C)C(=O)c1cccnc1,.,.,/,.,.,.,/,/
O=C1CNC(=O)/C1=C\N1CCCCC1,.,.,29,.,.,.,.,.
CCN1CCN(c2cc(C)c3cc(NC(=S)N4CCN(c5ccccc5)CC4)ccc3n2)CC1,.,.,25.7,.,.,.,25.4,37.1
COc1ccccc1N1CCN(C(=O)CSc2nc3ccccc3o2)CC1,.,.,.,.,.,.,/,/
CCCCCCCn1c2c(c(=N)c3ccccc31)CCC2,.,.,27.8,.,.,.,30.1,34.1
O=C(CSc1nnc(CNC(=O)c2c(F)cccc2Cl)o1)c1ccccc1,.,.,26.6,.,.,.,.,.
CCSc1ncc(/C=N/Nc2ccc([N+](=O)[O-])cc2)n1C,.,.,44.5,.,.,.,33.2,54.7
CS(=O)(=O)N1c2ccccc2C[C@H]1Cc1cc2ccccc2o1,/,.,/,.,/,/,/,/
Cc1ccc(-n2sc3ccccc3c2=O)cc1,.,.,.,.,.,.,/,/
O=C(CSc1nc2scc(-c3ccco3)c2c(=O)n1-c1ccccc1)N1CCOCC1,.,.,30.4,.,.,.,.,.
Cc1ccc2nc(Cl)c(C3CC(c4cccs4)=NN3C(=O)CCC(=O)O)cc2c1 (configuration not stated),.,.,.,.,.,.,/,/
COc1ccc(C2c3[nH]c4ccccc4c3CCN2C(=O)c2cn3ccccc3n2)c(F)c1 (configuration not stated),.,.,.,.,.,.,/,/
COc1ccccc1-c1nnc(NC(=O)C(C)C)s1,.,.,27.3,.,.,.,.,.
O=C(NC1CCCC1)c1cc2c(=O)n3ccccc3nc2s1,/,.,/,.,.,.,/,/
COc1ccc(N/C=C2\CCOC2=O)cc1,.,.,25.9,.,.,.,.,.
O=S(=O)(c1ccc(CN2CCOCCOCCN(Cc3ccc(S(=O)(=O)C(F)(F)F)cc3)CCOCC2)cc1)C(F)(F)F,/,.,/,.,/,/,/,/
O=CNc1c(Cl)cc2c(c1Cl)Cc1cc([N+](=O)[O-])ccc1-2,.,.,/,.,.,.,/,/
COc1cc(/C=C(/C#N)c2nc3ccccc3[nH]2)ccc1OCC(=O)Nc1ccccc1C,/,.,82.6,.,.,.,80.1,106.8
CC(C)N(c1ccccc1)c1ccc(NC(=O)COC(=O)CCN2C(=O)c3cccc([N+](=O)[O-])c3C2=O)cc1,.,.,25,.,.,.,.,.

# Screening results (PubChem)
